According to PubChem BioAssay (NCATS):
Inconclusive results are not listed. A call without a number means that no potency is given here. Calls of active or inactive are those of the source. Calls come from the whole dose curve; as a rule, active = well fitted inhibition curve with a large enough effect in the repeat runs; inconclusive = weak or mixed curves; inactive = no such curve, though single readings can be large or run the other way.

Molecular target: Cytochrome P450 2C9 (Homo sapiens) (UniProt P11712)
Test: Cytochrome P450 family 2 subfamily C member 9 (CYP2C9) small molecule antagonists: luciferase biochemical (cell-free) qHTS assay (AID 1645842); note: nearly all actives have a fitted effect of over 55% in size
Details: P450-Glo CYP2C9 enzyme assay, luciferin luminescence; series mostly up to 57.4 µM
Summary of the method: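 P450-Glo CYP2C9 system: proluciferin substrate with enzyme in mix containing 0.4% BSA, 10 min at room temperature, then NADPH regeneration solution added and incubated 1 h at 37C. Detection reagent stopped reaction; luminescence read after 20 min as RLU.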
Potency is the fitted concentration of half-maximal effect.

Sequence of Cytochrome P450 2C9 (Homo sapiens) (P11712 whole entry, looked up): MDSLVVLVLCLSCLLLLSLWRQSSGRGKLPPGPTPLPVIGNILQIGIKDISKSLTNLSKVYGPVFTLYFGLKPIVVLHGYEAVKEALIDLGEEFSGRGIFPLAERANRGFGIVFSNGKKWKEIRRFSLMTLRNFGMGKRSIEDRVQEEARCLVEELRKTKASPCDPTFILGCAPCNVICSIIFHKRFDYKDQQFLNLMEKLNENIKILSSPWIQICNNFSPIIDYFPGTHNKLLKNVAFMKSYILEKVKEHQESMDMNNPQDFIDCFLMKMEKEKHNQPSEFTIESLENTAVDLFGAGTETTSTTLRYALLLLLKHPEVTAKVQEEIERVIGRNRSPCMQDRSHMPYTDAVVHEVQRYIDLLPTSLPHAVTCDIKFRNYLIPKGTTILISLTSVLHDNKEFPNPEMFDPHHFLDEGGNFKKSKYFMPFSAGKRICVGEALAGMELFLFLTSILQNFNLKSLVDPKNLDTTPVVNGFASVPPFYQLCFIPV

| SMILES | Potency |
| --- | --- |
| CCOC(=O)c1cccc(N)c1 | inactive |
| CCCCCCCCCCOCC(O)CN (stereo not drawn) | 10.8 µM (active) |
| COC1=CC(=O)C[C@@H](C)[C@]12Oc1c(Cl)c(OC)cc(OC)c1C2=O | inactive |
| Cc1ccc(O)c2ncccc12 | inactive |
| CCN(CC)C(=O)/C(C#N)=C/c1cc(O)c(O)c([N+](=O)[O-])c1 | 0.0436 µM (active) |
| Oc1ccc(Cl)c2cccnc12 | inactive |
| CCC(=O)c1c(O)cc(O)cc1O | 15.5 µM (active) |
| NC(=NCCCCCCN=C(N)/N=C(\N)Nc1ccc(Cl)cc1)/N=C(\N)Nc1ccc(Cl)cc1 | 24.5 µM (active) |
| C[C@@H]1C[C@H]2[C@@H]3C[C@H](F)C4=CC(=O)C(Cl)=C[C@]4(C)[C@@]3(F)[C@@H](O)C[C@]2(C)[C@@]1(O)C(=O)CO | inactive |
| CC[C@@H](CO)NCCN[C@@H](CC)CO | inactive |
| CCCCCCCCCCCCCCCC[N+](C)(C)CCN(Cc1ccc(OC)cc1)c1ncccn1 | 24.5 µM (active) |
| COc1ccc(CN2CCN(C(c3ccc(F)cc3)c3ccc(F)cc3)CC2)c(OC)c1OC | 11 µM (active) |
| C[n+]1c2cc(N)ccc2cc2ccc(N)cc21 (tested in a mixture with another compound) | inactive |
| Oc1cc(O)c2c(c1)O[C@H](c1ccc(O)c(O)c1)[C@H](O)C2 | inactive |
| COc1cccc2c1C(=O)c1c(O)c3c(c(O)c1C2=O)C[C@@](O)(C(=O)CO)C[C@@H]3O[C@H]1C[C@H](N)[C@H](O)[C@H](C)O1 | inactive |
| CC(C)(CO)[C@@H](O)C(=O)NCCCO | inactive |
| CC(C)=CCC1C(=O)N(c2ccccc2)N(c2ccccc2)C1=O | inactive |

| SMILES | Potency |
| --- | --- |
| NCCCC[C@H](N[C@@H](CCc1ccccc1)C(=O)O)C(=O)N1CCC[C@H]1C(=O)O | inactive |
| CCCCCCCCCCCCCCNCCO | inactive |
| COc1cc(C(=S)N2CCOCC2)cc(OC)c1OC | inactive |
| CC(Cc1cccc(C(F)(F)F)c1)NCCOC(=O)c1ccccc1 (stereo not drawn) | 19.5 µM (active) |
| CC(=O)N/N=C/c1ccc([N+](=O)[O-])o1 | inactive |
| Oc1ccc(Cl)cc1Sc1cc(Cl)ccc1O | 12.3 µM (active) |
| O=C(CCCN1CCC(O)(c2ccc(Br)cc2)CC1)c1ccc(F)cc1 | inactive |
| OC(CCN1CCCCC1)(c1ccccc1)c1ccccc1 | inactive |
| C=C(CC)C(=O)c1ccc(OCC(=O)O)c(Cl)c1Cl | 3.89 µM (active) |
| O=C(O)CCCCC(=O)O | inactive |
| CC(C)(C)CC(C)(C)c1ccc(O)c(Cc2ccc(Cl)cc2Cl)c1 | 3.09 µM (active) |
| Nc1ccc(C(=O)Nc2ccccc2N)cc1 | inactive |
| CN(C)CC/C=C1\c2ccccc2Sc2ccc(Cl)cc21 | inactive |
| C[C@]12CCC(=O)C=C1[C@@H]1C[C@@H]1[C@H]1[C@@H]3[C@@H]4C[C@@H]4[C@@]4(CCC(=O)O4)[C@@]3(C)CC[C@@H]12 | inactive |
| C[C@]12CC[C@@H]3c4ccc(O)cc4CC[C@H]3[C@@H]1CC[C@@H]2O | inactive |
| CN(C(=O)CN(CCO)CC(=O)N(C)C(C)(C)Cc1ccccc1)C(C)(C)Cc1ccccc1 | 15.5 µM (active) |
